In PubChem BioAssay (NCI):
Where “and” joins values, the source holds several entries; their conditions need not be identical. Equal entries are not always repeated. About 83,000 compounds went through this panel and 20% of them were active in at least one assay; those are over-represented in the sample as a whole.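 Note: values are percent growth. 100 is the growth of untreated cells, values between 100 and 0 indicate rising inhibition; between -100 and 0 indicates cell death.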 Calls of active or inactive are those of the source.

Each compound was assayed on U251 CNS (assay: NCI-60 one-dose screen, 48 h (100 = growth as untreated, 0 = no growth, -100 = all killed)). Details: 0.25 µM.
Experimental: Growth inhibition of the U251 human tumor cell line is measured as a screen for anti-cancer activity. Cells are grown in 96 well plates and exposed to the test compound for 48 hours. Compounds are tested at a single concentration, which is 10^-5 M for most compounds. The reported endpoint is percent growth (GI% or GIPRCNT), where numbers from 0 - 100% represent growth inhibition, and numbers from -100% - 0 represent cell death. For example, a value of 40 represents 60% growth inhibition. A value of 0 means no net growth occurred over the course of the experiment. A value of -40 indicates 40% of cells at the beginning of the experiment died by the end of the experiment. A value of -100 means all cells are dead at the end of the experiment.
NCI-60 Human Tumor Cell Lines Screen was performed using the standard one-dose NCI protocol, which is described in more detail at https://dtp.cancer.gov/discovery_development/nci-60/default.htm.
Compounds with GIPRCNT values below 10 were considered active. Activity score was based on GIPRCNT using the following formula: […]
Score is 0 for GIPRCNT values of 100 or above, 50 for GIPRCNT values of 0, and 100 for GIPRCNT values of -100.
With `CCCCCCCCCCCCCCCc1ccc(Cl)c(O)c1Cl` (tested in a mixture with another compound) the growth was 13% (inactive).

Same assay, conditions: 10 µM
With `CCCCCCCCCCCCCCCc1ccc(Cl)c(O)c1Cl` (tested in a mixture with another compound) the growth was 92.9% (inactive).
`CC#C[C@]1(O)CC[C@H]2[C@@H]3CCC4=CC(=O)CCC4=C3[C@@H](c3ccc4c(c3)OCO4)C[C@@]21C` was tested, and the growth was 76.1% (inactive).

Same assay, conditions: 10 µM unless noted
For `CNc1ccc2nc3ccc(=[N+](C)C)cc-3sc2c1`, the growth was -48.5% (active) and -15.5% (active).
`COc1cc2c(Nc3ccc(Cl)c(Cl)c3F)ncnc2cc1OCC1C[C@@H]2CN(C)C[C@@H]2C1` (stereo not given in full) was tested, and the growth was -97.6% (active) and 13% (inactive).
`O=C(Nc1ccc(Br)cc1)c1cc(Br)ccc1O` was tested, and the growth was 15.4% (inactive) and 10.2% (inactive).
`CCN(CC)C(=S)SSC(=S)N(CC)CC` was tested, and the growth was 58.5% (inactive) and 100% (inactive).
`CCc1c(CC(=O)O)c2cc(C)ccc2n1Cc1ccc(Cl)cc1` was tested, and the growth was 107% (inactive) and 93.7% (inactive).
`CCN(CC)CCC(CNc1c2ccc([N+](=O)[O-])cc2nc2cc(OC)c(OC)cc12)c1ccccc1` (stereo not given) was tested, and the growth was -44.7% (active) and -100% (active).
`CC(=O)Nc1ccc(O)cc1` was tested, and the growth was 102% (inactive) and 106% (inactive) and 107% (inactive).
With `NC(=S)N/N=C(\c1ccc(Br)cc1)C1CC1` the growth was 93.2% (inactive).
With `COc1cc(NS(C)(=O)=O)ccc1Nc1c2ccccc2nc2c(C)cccc12` the growth was -3.95% (active) and -7.3% (active).
`CNC(=O)c1cc(Oc2ccc(NC(=O)Nc3ccc(Cl)c(C(F)(F)F)c3)cc2)ccn1` was tested, and the growth was 1.89% (active) and 0.072% (active).
`CN1CCN(C2CCN(C(=O)Nc3cc(Oc4ccc(NC(=O)C5(C(=O)Nc6ccc(F)cc6)CC5)c(F)c4)ccn3)CC2)CC1` was tested, and the growth was -86.3% (active) and 98.1% (inactive).
With `O=C(/C=C\c1ccnc2ccccc12)c1ccc([N+](=O)[O-])cc1` the growth was 95.3% (inactive) and 79.6% (inactive).
With `CC1=C(/C=C/C(C)=C/C=C/C(C)=C/C(=O)Nc2ccc(O)cc2)C(C)(C)CCC1` the growth was 66.8% (inactive).
With `COc1ccc(-c2ncnc3c2ncn3C/C=C/CCl)cc1` the growth was 64.2% (inactive) and 77.3% (inactive).
`O=C(N/N=C/c1cccc2ccccc12)C1CC1` was tested, and the growth was 99.7% (inactive) and 100% (inactive).
For `CC1=C(/C=C/C(C)=C/C=C/C(C)=C/C=N/NC(=S)NC(=S)N/N=C/C=C(C)/C=C/C=C(C)/C=C/C2=C(C)CCCC2(C)C)C(C)(C)CCC1`, the growth was -61.8% (active) and -94.4% (active).
For `c1ccc2cc(C[n+]3ccn(Cc4ccc5ccccc5n4)c3)ccc2c1`, the growth was 12.4% (inactive) and 23% (inactive).
In the case of `Cc1cccc(/C=C\C(=O)c2ccccc2)c1`, the growth was 64.8% (inactive) and 91.7% (inactive).
With `CN(C)CCCNC1=C(Cl)C(=O)c2ccccc2C1=O` the growth was -63% (active) and -94.2% (active).
In the case of `O=C1OC(Oc2ccc(Br)cc2)(c2ccccc2)c2ccccc21` (stereo not given), the growth was 78.9% (inactive) and 58.5% (inactive).
In the case of `Nc1cc2c(cc1N)-c1ccccc1C2`, the growth was 89.9% (inactive) and 89.5% (inactive).
With `NC(=S)NN=C1CCC(C2CCCCC2)CC1` (stereo not given) the growth was 93.7% (inactive) and 95.1% (inactive).
With `Nc1n[nH]c(=S)n1-c1ccc(Cl)cc1` the growth was 98.1% (inactive).
With `CCOC(=O)Nc1ccc2c(c1)/C(=N\NC(N)=S)c1ccccc1-2` the growth was 52.6% (inactive) and 48.8% (inactive).
`CO/N=C/C=C\C(=O)N/C=C/C[C@H]1/C=C/[C@H](O)/C=C\C=C\c2cccc(O)c2C(=O)O1` was tested, and the growth was 33.3% (inactive) and 32.2% (inactive).
For `CCN(CC)CCOc1ccc2c(c1)C(=O)c1cc(OCCN(CC)CC)ccc1-2`, the growth was 53.6% (inactive) and 61.3% (inactive).
For `COc1cc(/C=N/Nc2nc3c([nH]2)c(=O)n(C)c(=O)n3C)ccc1O`, the growth was 99.1% (inactive) and 104% (inactive).
In the case of `Nc1ccc2[nH]c(-c3ccccc3)cc(=O)c2c1`, the growth was 72.9% (inactive).
With `Cc1ccc(S(=O)(=O)Nc2ccc3cc([N+](=O)[O-])ccc3c2[N+](=O)[O-])cc1` the growth was 82.1% (inactive) and 88.2% (inactive).
In the case of `Cc1nn(-c2ccccc2)nc1C(=O)Nc1ccccc1C(=O)NCC1CC1`, the growth was 73.3% (inactive).
`O=S(=O)(Nc1ccccc1)C1CCCCC1` was tested, and the growth was 109% (inactive) and 102% (inactive).
In the case of `S=C(S)N1CCCC1`, the growth was 85.1% (inactive) and 49% (inactive).
`COc1cc(C(=O)N/N=C/c2ccc(N(C)C)cc2)cc(OC)c1OC` was tested, and the growth was 3.96% (active).
`CN1CCN(Cc2occc(=O)c2O)CCN(C)CCN(Cc2occc(=O)c2O)CC1` was tested, and the growth was 94.8% (inactive) and 23.1% (inactive).
`CCOC(=O)c1sc(N)nc1-c1ccccc1` was tested, and the growth was 98.8% (inactive).
In the case of `CC[N+](CC)(CC(=O)Nc1c(C)cccc1C)Cc1ccccc1`, the growth was 75.6% (inactive) and 97.9% (inactive).

Same assay, conditions: 100 µM
`CC#C[C@]1(O)CC[C@H]2[C@@H]3CCC4=CC(=O)CCC4=C3[C@@H](c3ccc4c(c3)OCO4)C[C@@]21C` was tested, and the growth was -49.5% (active).
